Experimental data as given in PubChem BioAssay.
This is one part of the list. Active and inactive are the calls of the source. Cut-off read from the data, not from the text of the source, unless noted: active = inhibition above about 40%; inactive = the rest.

Key:
[1] = Peg3 promoter reporter inhibitors, retest, confirmation, cell-based, HeLa, luciferase reporter, single concentration (AID 602417;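 active = at 20 µM dose, 40% or more inhibition averaged across four replicates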); settings: HeLa PEG-Prom luciferase reporter, luminescence, overnight; at 20 µM; stronger effect = higher value
PEG-3 [2] = biological target: PEG-3 (UniProt Q6IN02); experiment: Peg3 promoter luciferase inhibitors, potency, dose response, cell-based, HeLa, CREF/GAPDH counter-screen panel (AID 624167); settings: CREF/GAPDH counter-screens; HeLa PEG-Prom luciferase reporter, overnight, run 1, dose range 1, at 100 µM (top of the series) unless noted
Sequence of PEG-3 (Q6IN02 whole entry, looked up): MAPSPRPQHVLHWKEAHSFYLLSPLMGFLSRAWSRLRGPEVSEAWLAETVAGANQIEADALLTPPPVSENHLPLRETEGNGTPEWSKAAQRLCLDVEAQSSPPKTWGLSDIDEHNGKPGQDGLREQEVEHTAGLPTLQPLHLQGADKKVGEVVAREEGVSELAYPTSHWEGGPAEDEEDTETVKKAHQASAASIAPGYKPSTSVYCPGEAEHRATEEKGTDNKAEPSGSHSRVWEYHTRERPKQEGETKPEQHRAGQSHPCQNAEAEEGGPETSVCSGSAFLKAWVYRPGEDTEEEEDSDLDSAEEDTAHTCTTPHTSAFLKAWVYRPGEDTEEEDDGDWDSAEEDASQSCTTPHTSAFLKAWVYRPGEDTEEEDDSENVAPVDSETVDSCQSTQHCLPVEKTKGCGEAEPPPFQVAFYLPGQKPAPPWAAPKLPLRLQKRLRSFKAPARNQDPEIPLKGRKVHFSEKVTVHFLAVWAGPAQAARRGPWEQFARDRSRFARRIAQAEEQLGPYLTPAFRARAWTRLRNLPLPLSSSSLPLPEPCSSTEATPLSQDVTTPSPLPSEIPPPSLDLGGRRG

PEG-3 [3] = biological target: PEG-3 (UniProt Q6IN02); experiment: as above; settings: CREF/GAPDH counter-screens; HeLa PEG-Prom luciferase reporter, overnight, run 2, dose range 1, at 100 µM (top of the series) unless noted
Rat fibroblasts (CREF) [4] = experiment: as above; settings: CREF/GAPDH counter-screens; run 1, dose range 1, at 100 µM (top of the series)
Rat fibroblasts (CREF) [5] = experiment: as above; settings: CREF/GAPDH counter-screens; run 2, dose range 1, at 100 µM (top of the series)
[6] = inhibitors of PAF-induced NF-kB signaling, retest, confirmation, cell-based, GFP fluorescence, single concentration (AID 602472); settings: KKLEB CF airway cells, overnight, at 5 µM, stronger effect = higher value;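 note: stimulus PAF is a Pseudomonas aeruginosa filtrate and not platelet activating factor; plate controls were DMSO wells with stimulus for no effect and unstimulated DMSO wells for full effect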
[7] = inhibitors of PAF-induced NFkB signaling in CF airway cells, dose response, cell-based, uHTS hits, panel, cytotoxicity readout (AID 624344); settings: CF bronchial epithelial cells, PAF-induced NFkB reporter inhibition, with PAF, run 1; at 79 µM (top of the series) unless noted
[8] = as above; settings: CF bronchial epithelial cells, PAF-induced NFkB reporter inhibition, with PAF, run 2; at 79 µM (top of the series) unless noted
[9] = biological target: Tumor necrosis factor receptor superfamily member 10B (Homo sapiens) (UniProt O14763); experiment: caspase-8 TRAIL sensitization, hit retest, confirmation, cell-based, NB7+caspase-8, with/without TRAIL, luminescence panel (AID 651596; in the data active = activity above about 50%); settings: NB7 neuroblastoma + caspase-8, TRAIL sensitization, luminescence viability, with TRAIL, mean of runs, at 10 µM, stronger effect = higher value
Sequence of Tumor necrosis factor receptor superfamily member 10B (Homo sapiens) (O14763 whole entry, looked up): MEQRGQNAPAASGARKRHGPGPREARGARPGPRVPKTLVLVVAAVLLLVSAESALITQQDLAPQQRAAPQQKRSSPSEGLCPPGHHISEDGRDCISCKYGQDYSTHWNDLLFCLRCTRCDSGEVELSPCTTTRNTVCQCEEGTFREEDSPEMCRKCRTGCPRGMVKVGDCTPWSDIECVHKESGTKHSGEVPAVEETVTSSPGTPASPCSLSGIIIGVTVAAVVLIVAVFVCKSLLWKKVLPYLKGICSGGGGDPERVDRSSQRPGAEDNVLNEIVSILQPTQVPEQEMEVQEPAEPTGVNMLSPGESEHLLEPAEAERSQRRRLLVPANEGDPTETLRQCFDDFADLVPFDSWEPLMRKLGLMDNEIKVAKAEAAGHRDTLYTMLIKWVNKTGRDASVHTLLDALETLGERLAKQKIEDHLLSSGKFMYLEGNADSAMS

[10] = as above; settings: NB7 neuroblastoma + caspase-8, without TRAIL, luminescence viability, without TRAIL, mean of runs, at 10 µM
[11] = HIF-2a reporter inhibitor retest, confirmation, luminescence, 786-0 RCC cells (AID 651580;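 active = mean inhibition across four replicates of at least 40 percent at the single tested concentration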); settings: HIF-2a luciferase reporter luminescence, overnight, at 18.8 µM, stronger effect = higher value
[12] = HIF-1a luciferase reporter signal reduction – MiaPaCa-2 cells, single concentration, counter-screen for HIF-2a inhibitor project, confirmation (AID 651589;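 active = mean inhibition of the reporter signal across four replicates at the single tested dose of 50% or more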); settings: MiaPaCa-2 HIF-1a luciferase reporter, desferoxamine, overnight; at 18.8 µM; stronger effect = higher value

Question: For `CN(O)C(=S)c1ccccc1`, which inhibition [1] is on record?
Answer: Its inhibition is 89.1% (active).

Question: What about the inhibition (PEG-3 [2]) of the same molecule?
Answer: Its inhibition is 27%.

Question: What about the inhibition (PEG-3 [3]) of the same molecule?
Answer: The inhibition was 78.7%.

Question: And the inhibition (Rat fibroblasts (CREF) [4])?
Answer: The inhibition was 0.489%.

Question: What about the inhibition (Rat fibroblasts (CREF) [5]) of the same molecule?
Answer: Its inhibition is -19.9%.

Question: Which inhibition [1] does the source give for `NS(=O)(=O)c1ccc(N=Nc2c(O)[nH]c3ccc(Br)cc23)cc1` here?
Answer: The inhibition was 0.42% (inactive).

Question: Which inhibition [1] does the source give for `CCCc1cc(=O)n2[nH]c(C)c(-c3ccc(Cl)cc3)c2n1` here?
Answer: Its inhibition is 51.5% (active).

Question: And the inhibition (PEG-3 [2])?
Answer: Its inhibition is 94%.

Question: What about the inhibition (PEG-3 [3]) of the same molecule?
Answer: The inhibition was 88.7%.

Question: Which inhibition [6] does the source give for `Clc1ccc2c(c1)C1=C(C(c3ccncc3)O2)C(c2ccc(Br)cc2)n2ncnc2N1` (stereo not given) here?
Answer: The inhibition was 50% (active).

Question: With `COc1ccc(CN(C)C(=O)c2cc(-c3ccc(C)cc3C)nc3ccccc23)c(OC)c1OC` as the molecule, how does the inhibition [1] read?
Answer: The inhibition was 75.2% (active).

Question: What about the inhibition [6] of the same molecule?
Answer: The inhibition was 61.6% (active).

Question: And the inhibition (PEG-3 [2])?
Answer: Its inhibition is 102%.

Question: And the inhibition (PEG-3 [3])?
Answer: The inhibition was 102%.

Question: What about the inhibition [7] of the same molecule?
Answer: The inhibition was 103%.

Question: And the inhibition [8]?
Answer: The inhibition was 111%.

Question: Which inhibition [1] does the source give for `Cc1ccc(C)c(S(=O)(=O)N2CCN(c3ncnc4sccc34)CC2)c1` here?
Answer: Its inhibition is 69.5% (active).

Question: And the inhibition (PEG-3 [2])?
Answer: Its inhibition is 90.1%.

Question: What about the inhibition (PEG-3 [3]) of the same molecule?
Answer: Its inhibition is 91.3%.

Question: What about the inhibition (Rat fibroblasts (CREF) [4]) of the same molecule?
Answer: The inhibition was 13.9%.

Question: And the inhibition (Rat fibroblasts (CREF) [5])?
Answer: Its inhibition is 74.8%.

Question: And the activity [9]?
Answer: The activity was 68.5%.

Question: And the activity [10]?
Answer: The activity was 69%.

Question: For `O=C(CSc1nc(Nc2ccccc2)nc(N2CCOCC2)n1)Nc1cc(Cl)ccc1O`, which inhibition [1] is on record?
Answer: Its inhibition is 78.8% (active).

Question: And the inhibition (PEG-3 [2])?
Answer: The inhibition was 98.4%.

Question: What about the inhibition (PEG-3 [3]) of the same molecule?
Answer: Its inhibition is 101%.

Question: Which inhibition [1] does the source give for `CNC(=O)c1ccsc1NC(=O)c1ccc(S(=O)(=O)N2CCc3ccccc32)cc1` here?
Answer: Its inhibition is 52.4% (active).

Question: What about the inhibition (PEG-3 [2]) of the same molecule?
Answer: Its inhibition is 65%.

Question: What about the inhibition (PEG-3 [3]) of the same molecule?
Answer: The inhibition was 63.5%.

Question: What does the source list for `CN1OC[C@@H]2CN(S(=O)(=O)c3cccc(C(F)(F)F)c3)[C@H](c3ccc(-c4cc5ccccc5o4)cc3)C[C@@H]21`?
Answer: inhibition [1]: 52.7% (active); inhibition [11]: 46.4% (active); inhibition [12]: 75.2% (active); inhibition (PEG-3 [2]): 60%; inhibition (PEG-3 [3]): 73.1%; inhibition (Rat fibroblasts (CREF) [4]): 17%; inhibition (Rat fibroblasts (CREF) [5]): 24.5%

Question: Which inhibition [1] does the source give for `O=C(NCCN1CCOCC1)c1ccc(/C=C2\Sc3ccccc3N(Cc3ccc(F)cc3)C2=O)cc1` here?
Answer: The inhibition was 42.8% (active).

Question: Which inhibition [1] does the source give for `c1ccc(C(=NNc2nc3ccccc3s2)c2ccccn2)cc1` here?
Answer: Its inhibition is 61% (active).

Question: What about the inhibition (PEG-3 [2]) of the same molecule?
Answer: Its inhibition is 101%.

Question: What about the inhibition (PEG-3 [3]) of the same molecule?
Answer: The inhibition was 102%.

Question: Which results are given for `COc1ccc(-c2cc(C(=O)N(C)Cc3ccc(OC)c(OC)c3OC)c3ccccc3n2)cc1OC`?
Answer: inhibition [1]: 60.4% (active); inhibition (PEG-3 [2]): 68.7%; inhibition (PEG-3 [3]): 72.5%

Question: For `COc1cccc2c1C(=O)c1c(O)c3c(c(O)c1C2=O)CC(O)(C(C)=NNC(=O)c1ccc(Cl)c(Cl)c1)CC3OC1CC(N)C(O)C(C)O1` (stereo not given), which inhibition [1] is on record?
Answer: Its inhibition is 96.6% (active).

Question: What about the inhibition (PEG-3 [2]) of the same molecule?
Answer: Its inhibition is 102%.

Question: And the inhibition (PEG-3 [3])?
Answer: Its inhibition is 101%.

Question: And the inhibition (Rat fibroblasts (CREF) [4])?
Answer: Its inhibition is 99.3%.

Question: And the inhibition (Rat fibroblasts (CREF) [5])?
Answer: The inhibition was 98.6%.

Question: Which inhibition [6] does the source give for `Cc1ccc(Cc2c(-c3ccco3)nc3ccc(Cl)cn23)cc1` here?
Answer: The inhibition was -82.3% (inactive).

Question: Which results are given for `CCn1cc(CN2CCC(C(=O)Nc3cccc(-c4cccc(Cl)c4)c3)CC2)cn1`?
Answer: inhibition [1]: 94.5% (active); inhibition (PEG-3 [2]): 99.1%; inhibition (PEG-3 [3]): 98.3%

Question: For `COc1ccc(CNc2ncnc3ccccc23)cc1`, which inhibition [6] is on record?
Answer: Its inhibition is 47.6% (active).

Question: What about the inhibition [7] of the same molecule?
Answer: The inhibition was 112%.

Question: What about the inhibition [8] of the same molecule?
Answer: The inhibition was 87%.

Question: Which inhibition [6] does the source give for `COc1ccc(NC(=O)c2sc3nc(C)nc(N4CCN(c5ccccn5)CC4)c3c2C)c(OC)c1` here?
Answer: The inhibition was 38.6% (inactive).

Question: Which inhibition [6] does the source give for `C#CCN(C[C@@H]1[C@@H](OC(=O)NC2CC2)[C@@H](OC(=O)NC2CC2)Cn2c(=O)ccc(=O)n21)S(=O)(=O)c1ccc(C)cc1` here?
Answer: Its inhibition is 61.6% (active).

Question: And the inhibition [7]?
Answer: Its inhibition is 102%.

Question: And the inhibition [8]?
Answer: Its inhibition is 111%.

Question: Which results are given for `C=C1C(=O)[C@]23C[C@H]1CCC2[C@@]1(C)C(C[C@@H]3O)[C@](C)(C(=O)O)CC[C@@H]1O` (stereo not given in full)?
Answer: inhibition [6]: 83% (active); inhibition [7]: 97.1%; inhibition [8]: 104%

Question: Which inhibition [6] does the source give for `O=C1Nc2ccccc2/C1=C/c1ccnc2ccccc12` here?
Answer: The inhibition was 55% (active).

Question: What about the inhibition [7] of the same molecule?
Answer: Its inhibition is 106%.

Question: And the inhibition [8]?
Answer: Its inhibition is 111%.

Question: For `COC(=O)c1ccc(NC(=O)c2ccccc2NS(=O)(=O)c2ccccc2)cc1`, which inhibition [6] is on record?
Answer: The inhibition was 69.8% (active).

Question: What about the inhibition [7] of the same molecule?
Answer: Its inhibition is 118%.

Question: And the inhibition [8]?
Answer: The inhibition was 105%.

Question: Which inhibition [6] does the source give for `COc1cccc2sc(N(CCCN(C)C)C(=O)CCS(=O)(=O)c3ccccc3)nc12` here?
Answer: Its inhibition is 102% (active).

Question: What about the inhibition [7] of the same molecule?
Answer: The inhibition was 88.9%.

Question: And the inhibition [8]?
Answer: Its inhibition is 86.9%.

Question: Which inhibition [6] does the source give for `O=C(NNc1ccccc1Cl)C(O)(c1cccc(C(F)(F)F)c1)c1cccc(C(F)(F)F)c1` here?
Answer: The inhibition was 63% (active).

Question: And the inhibition [7]?
Answer: The inhibition was 115%.

Question: What about the inhibition [8] of the same molecule?
Answer: The inhibition was 105%.

Question: For `Cc1cc2nc(-c3ccco3)c(Cc3cccc(F)c3)n2c(C)c1Br`, which inhibition [6] is on record?
Answer: The inhibition was -41.6% (inactive).

Question: With `O=[N+]([O-])c1ccc(Oc2ccc(F)cc2Br)c2ccncc12` as the molecule, how does the inhibition [6] read?
Answer: The inhibition was 77.7% (active).

Question: What about the inhibition [7] of the same molecule?
Answer: The inhibition was 116%.

Question: And the inhibition [8]?
Answer: The inhibition was 103%.

Question: With `CC(=O)Oc1c(C(=O)c2nnc(C)o2)c(=O)n(Cc2ccccc2)c2ccccc12` as the molecule, how does the inhibition [6] read?
Answer: The inhibition was 59% (active).

Question: And the inhibition [7]?
Answer: The inhibition was 112%.

Question: And the inhibition [8]?
Answer: The inhibition was 101%.

Question: Which inhibition [6] does the source give for `COc1ccc(CNC(=O)/C(C#N)=C/c2cccc(OC)c2OC)cc1` here?
Answer: Its inhibition is 34.1% (inactive).

Question: With `CC(C)CC1C(=O)N(Cc2cn(CC3CCCCC3)nn2)CCS(=O)(=O)N1Cc1ccc(-c2ccc(Cl)cc2)cc1` (stereo not given) as the molecule, how does the inhibition [6] read?
Answer: The inhibition was 32.8% (inactive).

Question: Which inhibition [6] does the source give for `COc1cc(OC)cc(C(=O)N[C@H](C(=O)Nc2nc3ccccc3[nH]2)C(C)C)c1` here?
Answer: Its inhibition is 85.8% (active).

Question: And the inhibition [7]?
Answer: The inhibition was 84.2%.

Question: What about the inhibition [8] of the same molecule?
Answer: The inhibition was 80.2%.

Question: With `O=C1OC(Oc2ccc(Br)cc2)(c2ccccc2)c2ccccc21` (stereo not given) as the molecule, how does the inhibition [6] read?
Answer: The inhibition was 4.99% (inactive).

Question: With `O=C(CSc1nc(C2CC2)nc2ccccc12)Nc1cccc(O)c1` as the molecule, how does the inhibition [6] read?
Answer: The inhibition was 50.6% (active).

Question: What about the inhibition [7] of the same molecule?
Answer: Its inhibition is 90.6%.

Question: What about the inhibition [8] of the same molecule?
Answer: Its inhibition is 79.8%.
